# Bioassay records (PubChem)
# Sampled rows, rich in hits. Any-hit rate of the full collection: about 4.2%.
# GDH-TPI counter = inhibits GDH-TPI coupling enzymes, artifact for Mtb FBA screen; GDH-TPI coupled enzyme counterscreen, NADH absorbance; inhibition, % at 4.8 µM; actives 1.2% (n = 360,000); AID 588335; in the data active = inhibition above about 30%;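 also: 0% = DMSO wells and 100% = wells lacking the enzyme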
# BJeLR lethal = BJeLR cell viability loss; actives 0.17% (n = 300,000); BJeLR (HRASV12) viability, CellTiter-Glo ATP luminescence, 48 h; AID 1554; inhibition, % (concentration not given with the values); in the data active = inhibition above about 50%
# PrPC TRFRET = inhibitors of human cell surface prion protein PrPC. P04156. TR-FRET read-out. inhibition, % at 13.8 µM. actives 0.43% (n = 370,000); in the data active = inhibition above about 24%; also: 0% = median of the test wells and 100% = reference compound wells
# Mtb FBA inh = Mtb fructose-bisphosphate aldolase inhibition; P9WQA3; purified M. tuberculosis FBA, fluorescence read-out; inhibition, % at 1 µM; actives 2.3% (n = 360,000); in the data active = inhibition above about 27%;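 also: 0% = vehicle and 100% = reference inhibitor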
# Target sequence (P9WQA3 whole entry, looked up): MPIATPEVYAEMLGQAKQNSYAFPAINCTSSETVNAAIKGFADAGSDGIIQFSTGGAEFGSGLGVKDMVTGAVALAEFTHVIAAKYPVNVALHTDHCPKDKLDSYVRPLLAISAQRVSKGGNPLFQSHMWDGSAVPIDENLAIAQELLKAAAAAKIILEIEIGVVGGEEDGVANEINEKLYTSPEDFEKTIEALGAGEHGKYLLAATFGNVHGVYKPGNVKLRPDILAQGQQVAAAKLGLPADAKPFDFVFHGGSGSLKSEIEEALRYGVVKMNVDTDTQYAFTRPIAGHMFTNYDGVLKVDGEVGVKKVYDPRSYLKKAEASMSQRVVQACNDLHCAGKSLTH
# RecA intein inh = Mtb RecA intein splicing inhibition; inhibition, % (no concentration beside the values); AID 2221; actives 0.75% (n = 290,000); cell-free RecA intein splicing, fluorescence; P9WHJ3; in the data active = inhibition above about 30%;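 also: 0% = vehicle wells and 100% = reference inhibitor control wells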
# PrPC confirm = cell surface PrPC inhibition, TR-FRET confirmation. shares compounds with PrPC TRFRET. cell surface PrPC level. inhibition, % at 13.8 µM. actives 65% (n = 1,500). AID 743200; in the data active = inhibition above about 25%
# LD9 cytotox = kills or reduces viability of LD9 cells in PrPc counter-screen; shares compounds with PrPC TRFRET; LD9 cells cytotoxicity, luminescence viability; inhibition, % at 13.8 µM; actives 29% (n = 1,500); AID 743201; in the data active = inhibition above about 9.5%
# An asterisk follows results filed as active; . = not tested or not shown.
SMILES,GDH-TPI counter,BJeLR lethal,PrPC TRFRET,Mtb FBA inh,RecA intein inh,PrPC confirm,LD9 cytotox
COc1ccc(C(C(=O)NC2CCCC2)N(C(=O)c2snc(-c3ccc(F)cc3)c2N)c2ccc(OC)cc2)cc1 (stereo unspecified),4,4,46*,-2,-3,60*,0
CCOC(=O)C1=C(c2ccccc2)NC(=O)NC1c1ccc(O)c(Cl)c1 (stereo unspecified),-10,0,36*,4,-1,49*,52*
Cc1c(-c2nc3ccccc3[nH]2)cnn1C,10,.,3,3,.,.,.
CC(C)(C)c1csc(NC(=O)Cn2cnc3ccccc3c2=O)n1,-1,0,35*,0,-3,25*,1
COc1ccc(-c2cc(C#N)nc(Oc3ccc(Cl)cc3)n2)cc1,3,-17,3,2,1,.,.
O=S(=O)(c1cccc2cccnc12)N1CCC(c2cn3ccccc3n2)CC1,.,.,-6,.,.,.,.
O=C(N/N=C/c1c[nH]c2ccccc12)c1sc2ccccc2c1Cl,15,17,-1,4,-1,.,.
Clc1cccc(Nc2ncnc3ccc(Br)cc23)c1,20,-7,63*,0,2,76*,2
O=C(OCC#CCSc1nnc(-c2cccc3ccccc23)o1)c1cc(F)c(F)c(F)c1,.,.,-2,.,.,.,.
CCCC(=O)c1ccc(OCc2cn(CC(=O)c3ccc(O)cc3)nn2)cc1,30,.,28*,2,.,22,-1
Cc1ccc(C(=O)NCCN2C(=O)C3C4C=CC(C4)C3C2=O)cc1 (stereo unspecified),.,.,5,.,.,.,.
O=C(OCC#CCSc1nnc(-c2cccc3ncccc23)o1)c1ccc(F)cc1,.,.,-5,.,.,.,.
Cc1cccc(/C=C(\c2nc3ccccc3[nH]2)S(=O)(=O)c2ccccc2)c1,2,1,25*,-3,6,17,22*
CS(=O)(=O)Nc1ccccc1C(=O)N1CCOCC1,8,4,34*,0,3,9,-5
O=C(CSCC(=O)Nc1cccc2ccccc12)Nc1cccc2ccccc12,-8,0,2,6,5,.,.
CCN1/C(=C/c2ccc3cccc(C)c3[n+]2CC)Sc2ccccc21,17,34,28*,-6,0,36*,54*
CCc1c(C)nc(N)nc1N1N=C1SCC(N)=O,13,-12,26*,-1,-1,25*,-3
CC(C)(C)OC(=O)NCCCCCc1cn([C@@H](CO)C(=O)NCCCCCCCCCCC(=O)N2CCN(C(=O)OC(C)(C)C)CC2)nn1,-6,.,53*,2,.,34*,36*
COC(=O)[C@H](CC1(c2cn(S(=O)(=O)CC[Si](C)(C)C)c3ccccc23)C(=O)Nc2ccccc21)NC(=O)OC(C)(C)C (stereo partly specified),.,.,47*,.,.,59*,-1
O=C(COC(=O)c1ccc(F)cc1Cl)NC1CCS(=O)(=O)C1 (stereo unspecified),0,.,-4,2,.,.,.
